Assay results reported in PubChem BioAssay.
Activity calls are given as the source filed them. Unless noted, no rule for the calls is given here.

Legend:
[1] = HepG2 liver cancer cell viability effects, profiling panel, resazurin fluorescence, 24 h, PK04 Diversity Set (AID 1172); conditions: higher = more signal
[2] = basal S. cerevisiae growth modulation, no modifier, primary screen, OD600, strain BY4716, 24 h, basal condition (AID 1173); conditions: OD600, 24 h, higher = more signal, called active from +8 up or from −8 down
[3] = MM1S myeloma cell viability, profiling panel, resazurin fluorescence, basal, 24 h, PK04 Diversity Set (AID 1174); conditions: higher = more signal, called active from +8 up or from −8 down;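 also: MM1S multiple myeloma cell line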
[4] = biological target: Dihydroorotate dehydrogenase (quinone), mitochondrial (Plasmodium falciparum (isolate 3D7)) (UniProt Q08210); experiment: PfDHODH enzyme inhibitors, primary screen, biochemical, C-terminal His tag, absorbance 600 nm (AID 1175); conditions: DCIP absorbance 600 nm, higher = more signal, called active from +8 up or from −8 down;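 also: recombinant parasite enzyme with a five histidine tag at its C terminus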
[5] = P. aeruginosa biofilm formation inhibitors, primary screen, strain PAO1, LB-PBS medium, absorbance 600 nm (AID 1176); conditions: P. aeruginosa PAO1 growth/biofilm, A600, 12 h; higher = more signal
[6] = S. cerevisiae RM11-1a growth modifiers, primary screen, strain RM11-1a, OD600, basal, 24 h (AID 1177); conditions: OD600, 24 h, higher = more signal, called active from +8 up or from −8 down;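 also: cultures grown under basal conditions with no added stressor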
[7] = E. coli acrAB mutant growth effects, primary screen, E. coli filamentation inducers, strain DRC39, OD650, 24 h (AID 1178); conditions: higher = more signal, called active from +8 up or from −8 down;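 also: growth measured as culture turbidity by optical density at 650 nm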
[8] = E. coli acrAB mutant growth effects, primary screen, E. coli filamentation inducers, strain DRC39, OD650, 48 h (AID 1179);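 also: screen aims at cell division blockers that make cells filament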; conditions: E. coli DRC39 delta-acrAB growth, higher = more signal, called active from +8 up or from −8 down
[9] = RPMI8226 myeloma cell viability, profiling panel, resazurin fluorescence, basal, 24 h, PK04 Diversity Set (AID 1180); conditions: higher = more signal;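 also: RPMI8826 multiple myeloma cell line at 5000 cells per well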
[10] = biological target: E3 ubiquitin-protein ligase XIAP (Homo sapiens) (UniProt P98170); experiment: XIAP binders, primary screen, biophysical, small-molecule microarray, fluorescence 635 nm (AID 1181); conditions: small-molecule microarray binding, higher = more signal;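 also: score merges 667 nm emission and signal to noise over triplicate slides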
[11] = tested on: XIP peptide (Xip251-270) binding; experiment: small-molecule binders of XIP peptide, primary screen, biochemical, small-molecule microarray, fluorescence 635/667 nm, 0.1 µg/mL protein (AID 1182); conditions: fluorescent protein binding, 635 nm, higher = more signal, called active from +8 up or from −8 down
[12] = tested on: XIP peptide (Xip251-270); experiment: small-molecule binders of XIP peptide, primary screen, biochemical, small-molecule microarray, fluorescence 635/667 nm, 0.5 µg/mL protein (AID 1183); conditions: small-molecule microarray binding, fluorescence 635 nm; higher = more signal
[13] = Plasmodium falciparum growth inhibition, primary screen, strain 3D7, DAPI fluorescence, 100 nL (AID 1184);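 also: parasites grown inside human red blood cells in medium with human serum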; conditions: P. falciparum 3D7 growth, 3 d, higher = more signal
[14] = biological target: Homeobox protein Hox-A13 (Mus musculus) (UniProt Q62424); experiment: inhibitors of HoxA13-DNA binding, primary screen, biochemical, fluorescence polarization, labeled oligonucleotide (AID 1185); conditions: 15 min, higher = more signal, called active from +8 up or from −8 down
[15] = inhibitors of hydroxyurea-induced Chk1 phosphorylation, primary screen, imaging, HeLa, phospho-Chk1 antibody, percent positive cells (AID 1186); conditions: hydroxyurea-induced phospho-Chk1 immunofluorescence imaging, higher = more signal
[16] = inhibitors of hydroxyurea-induced Chk1 phosphorylation, primary screen, imaging, HeLa, phospho-Chk1 nuclear intensity (AID 1187); conditions: hydroxyurea-induced phospho-Chk1 immunofluorescence imaging, higher = more signal

Chain of Dihydroorotate dehydrogenase (quinone), mitochondrial (Plasmodium falciparum (isolate 3D7)) (Q08210 whole entry, looked up): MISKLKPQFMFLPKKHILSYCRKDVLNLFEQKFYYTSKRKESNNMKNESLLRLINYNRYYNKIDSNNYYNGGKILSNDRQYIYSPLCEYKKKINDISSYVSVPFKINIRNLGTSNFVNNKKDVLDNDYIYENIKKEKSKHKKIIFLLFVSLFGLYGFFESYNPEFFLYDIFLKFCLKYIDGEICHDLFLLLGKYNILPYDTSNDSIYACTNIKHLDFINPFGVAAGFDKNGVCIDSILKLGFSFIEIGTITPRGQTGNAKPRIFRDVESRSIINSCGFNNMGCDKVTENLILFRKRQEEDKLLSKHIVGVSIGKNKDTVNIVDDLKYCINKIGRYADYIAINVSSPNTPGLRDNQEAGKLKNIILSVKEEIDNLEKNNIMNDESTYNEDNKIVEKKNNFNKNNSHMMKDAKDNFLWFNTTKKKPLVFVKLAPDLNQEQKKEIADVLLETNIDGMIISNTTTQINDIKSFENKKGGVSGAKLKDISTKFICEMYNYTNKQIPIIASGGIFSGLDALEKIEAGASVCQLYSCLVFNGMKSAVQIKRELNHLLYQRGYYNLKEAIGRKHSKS
Chain of E3 ubiquitin-protein ligase XIAP (Homo sapiens) (P98170 whole entry, looked up): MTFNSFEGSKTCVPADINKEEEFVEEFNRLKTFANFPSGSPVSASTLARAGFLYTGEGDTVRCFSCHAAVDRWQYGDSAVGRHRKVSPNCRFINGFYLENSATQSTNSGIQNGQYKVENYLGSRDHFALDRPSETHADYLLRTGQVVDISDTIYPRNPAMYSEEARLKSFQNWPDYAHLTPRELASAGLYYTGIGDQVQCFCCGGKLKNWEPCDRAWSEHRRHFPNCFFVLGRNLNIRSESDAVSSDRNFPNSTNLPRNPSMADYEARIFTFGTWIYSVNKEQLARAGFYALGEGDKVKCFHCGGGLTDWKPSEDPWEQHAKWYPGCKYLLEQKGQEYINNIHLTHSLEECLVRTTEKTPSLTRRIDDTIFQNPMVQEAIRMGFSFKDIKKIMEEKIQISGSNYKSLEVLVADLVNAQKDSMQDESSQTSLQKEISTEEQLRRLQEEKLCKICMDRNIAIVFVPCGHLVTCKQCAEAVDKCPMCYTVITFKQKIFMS
Chain of Homeobox protein Hox-A13 (Mus musculus) (Q62424 whole entry, looked up): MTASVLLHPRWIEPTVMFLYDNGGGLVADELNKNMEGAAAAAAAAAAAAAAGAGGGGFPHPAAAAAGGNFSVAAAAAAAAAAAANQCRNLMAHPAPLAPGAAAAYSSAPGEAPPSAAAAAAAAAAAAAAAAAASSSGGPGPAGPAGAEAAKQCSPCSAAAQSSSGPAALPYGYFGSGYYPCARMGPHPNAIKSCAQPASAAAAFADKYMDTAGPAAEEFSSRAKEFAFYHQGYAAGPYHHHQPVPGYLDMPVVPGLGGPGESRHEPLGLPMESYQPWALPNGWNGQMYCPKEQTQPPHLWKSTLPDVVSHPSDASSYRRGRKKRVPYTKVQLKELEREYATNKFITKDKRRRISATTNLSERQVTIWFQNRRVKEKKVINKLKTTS

SMILES | z-score [1] | z-score [2] | z-score [3] | composite z-score [4] | z-score [5] | z-score [6] | z-score [7] | z-score [8] | z-score [9] | composite z-score [10] | composite z-score [11] | composite z-score [12] | z-score [13] | z-score [14] | z-score [15] | z-score [16]
[N-]=[N+]=Nc1ccccc1C[C@@]1(C(=O)NCCN2CCOCC2)N=C(c2ccc(OCCCO)cc2)O[C@@H]1c1ccccc1N=[N+]=[N-] | -1.02 | -3.4 (inactive) | -2.12 (inactive) | 0.322 (inactive) | -0.124 (inactive) | 0.26 (inactive) | -0.229 (inactive) | -1.02 (inactive) | -2.02 | 0.17 | 0.361 (inactive) | 0.846 | -2.49 | -5.26 (inactive) | -0.303 (inactive) | -0.523 (inactive)
CN1C(=O)C2C=CC(C(O)c3cccn3C)N(Nc3ccc([N+](=O)[O-])cc3[N+](=O)[O-])C2C1=O (centres undefined) | -0.929 | 1.1 (inactive) | -1.76 (inactive) | -0.145 (inactive) | 0.667 (inactive) | 0.407 (inactive) | -0.314 (inactive) | -0.119 (inactive) | -1.34 | -0.354 | -0.438 (inactive) | -0.564 | 0.69 | -5.85 (inactive) | 0.769 (inactive) | 0.127 (inactive)
C=CCOC(=O)[C@@]1(Cc2ccccc2)C[C@H]2CO[C@H](c3ccc(OC)cc3)N2C1=O | -0.352 | -2.69 (inactive) | 0.437 (inactive) | -0.972 (inactive) | 0.125 (inactive) | -1.1 (inactive) | -0.0115 (inactive) | -0.187 (inactive) | 0.0399 | -0.184 | -0.373 (inactive) | -0.0614 | -0.829 | -3.45 (inactive) | -0.0248 (inactive) | -0.386 (inactive)
COCCCNC(=O)[C@@]1(Sc2ccc(C)cc2)CC(=O)N(C2Cc3ccccc3C2)[C@@H]1c1ccc(CO)cc1 | 0.183 | -0.153 (inactive) | 0.307 (inactive) | -0.277 (inactive) | 0.779 (inactive) | -1.35 (inactive) | 0.897 (inactive) | 0.568 (inactive) | 0.222 | -0.0367 | 0.33 (inactive) | 0.446 | -1.52 | -3.56 (inactive) | -0.0691 (inactive) | 0.0579 (inactive)
COCCOC(=O)N1C(=O)[C@@]2(c3ccccc31)[C@H](C(=O)NC[C@H](O)c1ccccc1)[C@H]1C(=O)O[C@H](c3ccccc3)[C@H](c3ccccc3)N1[C@@H]2c1ccc(O)cc1 | 0.248 | 0.64 (inactive) | -0.65 (inactive) | -0.0106 (inactive) | 0.269 (inactive) | 1.64 (inactive) | -0.236 (inactive) | -0.803 (inactive) | -0.773 | -0.103 | 0.26 (inactive) | 0.819 | -1.02 | -3.48 (inactive) | 0.326 (inactive) | 0.653 (inactive)
C=C(COC)C(=O)CC[C@@H](OC(C)=O)c1cccc(OCCO)c1 | -0.434 | 0.823 (inactive) | -0.0743 (inactive) | 0.0704 (inactive) | -0.329 (inactive) | 1.17 (inactive) | 0.858 (inactive) | 0.503 (inactive) | -0.929 | -0.263 | 0.309 (inactive) | -0.0276 | -0.988 | -3.69 (inactive) | 0.367 (inactive) | -0.113 (inactive)
C=CCN1C(=O)[C@]2(CCS(=O)(=O)c3ccccc3)N=C(c3ccc(OCCCO)cc3)O[C@@H]2c2ccccc21 | -0.735 | 0.383 (inactive) | -1.36 (inactive) | -0.756 (inactive) | 0.218 (inactive) | 0.742 (inactive) | 0.7 (inactive) | 0.916 (inactive) | -1.96 | 0.0738 | 0.0088 (inactive) | 0.804 | -2.33 | -2.55 (inactive) | -0.419 (inactive) | -0.216 (inactive)
CC[C@@H]1O[Si](C(C)C)(C(C)C)c2c1cc(-c1cc(C)c(OC)c(C)c1)nc2-c1ccc(Oc2ccccc2)cc1 | 1.41 | -0.122 (inactive) | 0.722 (inactive) | -0.148 (inactive) | -0.783 (inactive) | -0.0894 (inactive) | 0.48 (inactive) | 0.424 (inactive) | 0.51 | 0.113 | -0.162 (inactive) | -0.22 | 0.0977 | -1.52 (inactive) | -0.557 (inactive) | -0.461 (inactive)
CCCC#C[Si](O[C@H](CC)c1cn([C@H](C)c2ccccc2)nn1)(C(C)C)C(C)C | 0.186 | -12.9 (active) | -0.098 (inactive) | 0.738 (inactive) | -0.677 (inactive) | 0.75 (inactive) | 1.4 (inactive) | 1.06 (inactive) | 1.29 | 0.274 | 0.062 (inactive) | 0.78 | -0.285 | -0.652 (inactive) | -0.673 (inactive) | -0.399 (inactive)
Cn1cccc1C(O)C1C=CC2C(=O)N(c3ccccc3)C(=O)C2N1Nc1ccccc1 (centres undefined) | -0.194 | 0.917 (inactive) | -0.251 (inactive) | 0.0729 (inactive) | 0.571 (inactive) | -0.529 (inactive) | 0.312 (inactive) | 0.881 (inactive) | 0.0611 | -0.0773 | 0.622 (inactive) | 0.801 | -0.255 | -4.04 (inactive) | 0.121 (inactive) | -0.436 (inactive)
COC(=O)[C@@]1(Cc2ccc(F)cc2)[C@H]2c3cc(C(=O)N(C)C)n(CCc4ccc(OC)c(Br)c4)c3C[C@H]2CN1C(=O)c1ccccc1 | -1.73 | 0.233 (inactive) | -8.44 (active) | -3.85 (inactive) | 2.7 (inactive) | 0.399 (inactive) | -0.893 (inactive) | -1.49 (inactive) | -5.69 | -0.337 | -0.192 (inactive) | 0.167 | -1.75 | -5.01 (inactive) | -0.316 (inactive) | -0.869 (inactive)
C=CCC(OC(C)=O)[C@@H]1[C@@H](N(Cc2ccc(-c3cccc(C(F)(F)F)c3)o2)C(=O)c2ccc(-c3ccccc3)cc2)c2cc(OCCCO)ccc2N1C(=O)Cc1ccc2ccccc2c1 (some centres undefined) | 0.0839 | 0.915 (inactive) | -0.115 (inactive) | 0.306 (inactive) | 0.338 (inactive) | 0.805 (inactive) | 0.0952 (inactive) | 0.119 (inactive) | 0.322 | -0.17 | -0.186 (inactive) | -0.738 | -0.694 | -1.1 (inactive) | 0.345 (inactive) | 0.291 (inactive)
COCCOC(=O)N1C(=O)[C@@]2(c3cc(C#CCNC(N)=O)ccc31)[C@H](C(N)=O)[C@H]1C(=O)O[C@H](c3ccccc3)[C@H](c3ccccc3)N1[C@@H]2c1ccccc1OCCO | -0.281 | 0.407 (inactive) | -0.126 (inactive) | -0.235 (inactive) | 0.986 (inactive) | 1.59 (inactive) | -0.0653 (inactive) | -0.0752 (inactive) | -0.0771 | -0.135 | 0.253 (inactive) | 0.485 | 0.0701 | -2.45 (inactive) | 0.0661 (inactive) | 0.588 (inactive)
CCCCC(=C=CC[C@H](O)c1ccc(OCCO)cc1)CCO | -0.0738 | -2.31 (inactive) | -0.149 (inactive) | -0.32 (inactive) | 0.154 (inactive) | -0.162 (inactive) | -1.28 (inactive) | -1.06 (inactive) | 0.0466 | 0.0365 | 0.0643 (inactive) | 0.256 | -1.17 | -4.31 (inactive) | -0.373 (inactive) | -0.317 (inactive)
CC(C)C(CO)N1C(=O)[C@@H]2C3C(=O)OCCC/C=C\[C@H]3OC23C=CCN(c2ccc4ccccc4c2)C(=O)[C@@H]13 (some centres undefined) | -0.507 | 0.267 (inactive) | -0.235 (inactive) | -0.42 (inactive) | -0.292 (inactive) | -0.259 (inactive) | -0.275 (inactive) | -0.24 (inactive) | -0.344 | 0.683 | 0.0076 (inactive) | 0.0118 | 0.674 | -6.34 (inactive) | 0.467 (inactive) | 0.516 (inactive)
COc1cc2c(cc1O)C(c1cccs1)N(Cc1cc3c(cc1Br)OCO3)CC2 (centres undefined) | -0.608 | -1.4 (inactive) | -0.511 (inactive) | -1.88 (inactive) | -0.227 (inactive) | 0.488 (inactive) | -0.284 (inactive) | -1 (inactive) | -1.59 | 0.483 | -0.177 (inactive) | 0.867 | -1.57 | -1.01 (inactive) | -0.117 (inactive) | 0.128 (inactive)
COc1cc(NN2C(C(O)c3ccco3)C=CC3C(=O)N(C)C(=O)C32)cc(OC)c1OC (centres undefined) | -1.41 | 0.753 (inactive) | -1.76 (inactive) | -0.139 (inactive) | 0.711 (inactive) | 0.322 (inactive) | -1.02 (inactive) | -0.941 (inactive) | -1.98 | 0.391 | -0.0656 (inactive) | -0.423 | -0.188 | -3.41 (inactive) | 0.476 (inactive) | 0.18 (inactive)
COc1ccc(CCNC(=O)[C@@]2(c3ccc([N+](=O)[O-])cc3)CC(=O)N(C3CCCCC3)[C@@H]2c2ccc(CO)cc2)cc1 | 0.159 | -0.0229 (inactive) | -0.881 (inactive) | 0.395 (inactive) | -0.342 (inactive) | 1.14 (inactive) | 0.914 (inactive) | 0.686 (inactive) | 0.556 | -0.0333 | 1.48 (inactive) | 0.662 | -0.171 | -4.2 (inactive) | -0.192 (inactive) | 0.0527 (inactive)
CCCC=C(CCC)[C@@H](NC(=O)C(C)(C)C)c1ccc(C(=O)OC)cc1 | 1.35 | 1.3 (inactive) | -0.0387 (inactive) | 0.0907 (inactive) | 0.122 (inactive) | 1.17 (inactive) | -0.187 (inactive) | 0.0571 (inactive) | -0.0244 | -0.34 | 0.158 (inactive) | -0.227 | -1.47 | -0.168 (inactive) | -0.75 (inactive) | -0.977 (inactive)
